Consider twelve sequences from publication PMC7862700, “An all-to-all approach to the identification of sequence-specific readers for epigenetic DNA modifications on cytosine”.

Common to all, as to experiment: DAPPL (digital affinity profiling via proximity ligation, sequencing); 10 mM Tris-HCl pH 7.5, 50 mM NaCl, 1 mM DTT, 4% glycerol, room temperature, 30 min; GST-TFs on glutathione beads, 16-mer random dsDNA library, 0.1% formaldehyde crosslink after washing; high values mean tight binding
What all share (details): protein: recombinant; tags: N-terminal GST; dsDNA, one strand shown

One test addresses T1, ELF3 (Homo sapiens, UniProt P78545 1-371).
T1 sequence: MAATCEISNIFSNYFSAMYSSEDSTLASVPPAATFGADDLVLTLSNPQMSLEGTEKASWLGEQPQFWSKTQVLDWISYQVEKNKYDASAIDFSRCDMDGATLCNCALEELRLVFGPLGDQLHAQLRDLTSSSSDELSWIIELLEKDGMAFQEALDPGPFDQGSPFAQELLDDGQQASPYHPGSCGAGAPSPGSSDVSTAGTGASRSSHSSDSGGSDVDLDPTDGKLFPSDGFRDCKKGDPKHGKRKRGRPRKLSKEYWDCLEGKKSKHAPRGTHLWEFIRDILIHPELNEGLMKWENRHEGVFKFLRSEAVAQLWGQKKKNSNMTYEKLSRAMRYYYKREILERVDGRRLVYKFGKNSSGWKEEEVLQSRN
The gist of the method: (§1)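 Binding signal is each hexamer's read frequency for a factor divided by its frequency in the tag-only sample. The factors were GST-fused human transcription factors from yeast, captured on glutathione beads, DNA-barcoded and pooled with that sample. Pools were incubated with 200 nmole of a random double-stranded 16-mer DNA library in Tris/NaCl/DTT/glycerol buffer at room temperature for 30 min, then washed, crosslinked with 0.1% formaldehyde, proximity-ligated with BsaI/T4 ligase (1 h, 37 °C), PCR-amplified and sequenced on an Illumina NextSeq500.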

The target of a further test is T2, ERF (Homo sapiens, UniProt P50548 1-548).
T2 sequence: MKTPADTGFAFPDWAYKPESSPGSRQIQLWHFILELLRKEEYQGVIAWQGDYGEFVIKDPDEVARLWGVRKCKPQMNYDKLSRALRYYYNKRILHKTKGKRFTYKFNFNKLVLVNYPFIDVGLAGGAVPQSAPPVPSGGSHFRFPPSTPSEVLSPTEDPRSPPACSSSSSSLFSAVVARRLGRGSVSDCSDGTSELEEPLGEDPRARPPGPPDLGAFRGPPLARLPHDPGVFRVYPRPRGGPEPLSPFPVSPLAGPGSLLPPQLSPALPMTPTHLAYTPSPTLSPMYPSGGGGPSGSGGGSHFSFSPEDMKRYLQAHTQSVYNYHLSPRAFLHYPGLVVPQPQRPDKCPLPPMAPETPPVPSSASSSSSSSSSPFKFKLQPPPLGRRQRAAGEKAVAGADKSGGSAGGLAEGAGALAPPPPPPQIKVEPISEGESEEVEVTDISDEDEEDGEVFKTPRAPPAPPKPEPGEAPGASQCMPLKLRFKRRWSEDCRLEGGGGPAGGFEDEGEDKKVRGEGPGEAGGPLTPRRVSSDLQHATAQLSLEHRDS
Summed up:
as §1

The next test concerns the target T3, ETV7 (Homo sapiens, UniProt Q9Y603 1-341).
T3 sequence: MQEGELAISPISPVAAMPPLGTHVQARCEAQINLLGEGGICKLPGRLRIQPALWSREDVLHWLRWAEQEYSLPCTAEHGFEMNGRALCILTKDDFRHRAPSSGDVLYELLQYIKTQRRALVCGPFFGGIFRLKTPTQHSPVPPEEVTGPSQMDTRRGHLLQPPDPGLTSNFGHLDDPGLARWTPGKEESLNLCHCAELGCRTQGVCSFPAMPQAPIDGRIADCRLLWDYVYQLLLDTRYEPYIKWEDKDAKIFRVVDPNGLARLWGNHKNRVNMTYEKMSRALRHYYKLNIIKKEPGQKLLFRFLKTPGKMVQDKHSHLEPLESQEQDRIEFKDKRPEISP
Summed up:
as §1

The target in the next test is T4, ELK3 (Homo sapiens, UniProt P41970 1-407).
T4 sequence: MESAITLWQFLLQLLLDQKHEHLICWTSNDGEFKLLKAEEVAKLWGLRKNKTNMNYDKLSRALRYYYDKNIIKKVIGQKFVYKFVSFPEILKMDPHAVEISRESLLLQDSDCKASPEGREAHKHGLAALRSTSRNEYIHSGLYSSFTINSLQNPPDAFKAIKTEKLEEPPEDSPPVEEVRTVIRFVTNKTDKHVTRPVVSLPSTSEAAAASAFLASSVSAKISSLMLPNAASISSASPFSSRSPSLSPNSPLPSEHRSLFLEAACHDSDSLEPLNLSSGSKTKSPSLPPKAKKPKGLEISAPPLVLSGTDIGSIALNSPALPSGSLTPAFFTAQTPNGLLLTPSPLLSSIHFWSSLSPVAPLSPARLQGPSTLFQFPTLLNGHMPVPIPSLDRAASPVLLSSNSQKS
The gist of the method: as §1

In a further test the target is CRX (Homo sapiens, UniProt O43186 1-299). Summed up:
as §1

The target of another test is T5, SPDEF (Homo sapiens, UniProt O95238 1-335).
T5 sequence: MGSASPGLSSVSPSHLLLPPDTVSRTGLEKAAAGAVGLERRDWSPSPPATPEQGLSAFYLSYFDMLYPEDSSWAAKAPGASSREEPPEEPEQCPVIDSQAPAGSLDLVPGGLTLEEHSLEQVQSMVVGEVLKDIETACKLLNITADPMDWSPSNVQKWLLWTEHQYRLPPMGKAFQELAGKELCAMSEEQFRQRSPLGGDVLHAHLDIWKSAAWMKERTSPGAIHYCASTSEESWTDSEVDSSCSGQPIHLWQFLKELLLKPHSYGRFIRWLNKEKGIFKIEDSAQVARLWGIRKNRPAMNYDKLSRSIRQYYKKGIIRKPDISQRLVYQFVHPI
The gist of the method: as §1

The next test addresses T6, EHF (Homo sapiens, UniProt Q9NZC4 1-300).
T6 sequence: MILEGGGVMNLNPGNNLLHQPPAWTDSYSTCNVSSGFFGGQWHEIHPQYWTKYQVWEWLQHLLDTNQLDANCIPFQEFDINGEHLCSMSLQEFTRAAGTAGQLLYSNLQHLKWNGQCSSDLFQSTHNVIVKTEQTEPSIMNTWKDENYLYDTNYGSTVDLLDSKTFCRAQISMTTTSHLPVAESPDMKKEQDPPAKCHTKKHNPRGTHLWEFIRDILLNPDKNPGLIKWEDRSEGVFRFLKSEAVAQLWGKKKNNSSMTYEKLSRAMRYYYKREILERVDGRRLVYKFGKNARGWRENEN
The gist of the method:
as §1

The next test concerns the target T7, ETV3 (Homo sapiens, UniProt P41162-2 1-143).
T7 sequence: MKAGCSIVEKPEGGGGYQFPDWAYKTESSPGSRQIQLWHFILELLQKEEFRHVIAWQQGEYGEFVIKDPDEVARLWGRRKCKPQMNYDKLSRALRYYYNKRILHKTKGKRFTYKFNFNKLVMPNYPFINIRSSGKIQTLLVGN
The gist of the method: as §1

The target in a further test is T8, ELF5 (Homo sapiens, UniProt Q9UKW6-2 1-255).
T8 sequence: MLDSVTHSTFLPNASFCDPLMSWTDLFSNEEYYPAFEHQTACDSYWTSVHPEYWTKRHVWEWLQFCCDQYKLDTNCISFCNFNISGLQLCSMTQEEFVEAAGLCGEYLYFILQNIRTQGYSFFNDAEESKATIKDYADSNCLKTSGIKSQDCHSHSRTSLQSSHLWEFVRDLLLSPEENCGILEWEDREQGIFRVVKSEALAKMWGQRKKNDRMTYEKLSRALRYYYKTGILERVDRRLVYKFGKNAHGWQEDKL
Summed up:
as §1

The next test has as its target SPI1 (Homo sapiens, UniProt P17947 1-270). The gist of the method:
as §1

Chain of CRX (O43186 whole entry): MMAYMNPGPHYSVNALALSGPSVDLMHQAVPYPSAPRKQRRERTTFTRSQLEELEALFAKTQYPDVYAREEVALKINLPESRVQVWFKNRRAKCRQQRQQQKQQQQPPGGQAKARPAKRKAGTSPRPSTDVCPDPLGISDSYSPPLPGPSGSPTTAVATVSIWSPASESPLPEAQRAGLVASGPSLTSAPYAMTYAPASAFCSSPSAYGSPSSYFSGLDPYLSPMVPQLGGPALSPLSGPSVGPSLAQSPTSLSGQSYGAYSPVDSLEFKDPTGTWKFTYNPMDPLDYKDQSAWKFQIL

For GAAAGG, the binding signal is 1.03 fold enrichment (6-mer frequency, TF over GST control) in the test with ELF3; 1 fold enrichment (6-mer frequency, TF over GST control) in the test with ERF; 1.02 fold enrichment (6-mer frequency, TF over GST control) in the test with ETV7.

Turning to GATTGG, the binding signal with ELK3 is 1.01 fold enrichment (6-mer frequency, TF over GST control); with CRX, 1.01 fold enrichment (6-mer frequency, TF over GST control).

AGCCGA: the binding signal with CRX was 1.08 fold enrichment (6-mer frequency, TF over GST control).

On to ATCAGG, for which the binding signal with CRX was 1.04 fold enrichment (6-mer frequency, TF over GST control).

Consider GGTTGT, for which the binding signal in the test with ELF3 is 1.06 fold enrichment (6-mer frequency, TF over GST control); with SPDEF, 1.03 fold enrichment (6-mer frequency, TF over GST control).

Consider AAGCCG, for which the binding signal with CRX is 1.42 fold enrichment (6-mer frequency, TF over GST control); with ETV7, 1.05 fold enrichment (6-mer frequency, TF over GST control).

For the sequence CAACAG, the binding signal with EHF is 1 fold enrichment (6-mer frequency, TF over GST control); with ELK3, 1.01 fold enrichment (6-mer frequency, TF over GST control); with ELF3 it was 1.03 fold enrichment (6-mer frequency, TF over GST control); with ETV3, 1.02 fold enrichment (6-mer frequency, TF over GST control).

Consider ACAAGG, for which the binding signal is 1.04 fold enrichment (6-mer frequency, TF over GST control) in the test with EHF; 1.02 fold enrichment (6-mer frequency, TF over GST control) with ELK3; 1.09 fold enrichment (6-mer frequency, TF over GST control) with ELF3; 1.14 fold enrichment (6-mer frequency, TF over GST control) in the test with ELF5.

With TAGAGG, the binding signal with CRX is 1.02 fold enrichment (6-mer frequency, TF over GST control).

With GTGCAC, the binding signal with SPI1 is 1.07 fold enrichment (6-mer frequency, TF over GST control); with ELF3 it was 1.02 fold enrichment (6-mer frequency, TF over GST control).

For the sequence AGTCTT, the binding signal was 1.03 fold enrichment (6-mer frequency, TF over GST control) in the test with SPI1; 1.02 fold enrichment (6-mer frequency, TF over GST control) in the test with CRX; 1.01 fold enrichment (6-mer frequency, TF over GST control) with ERF; 1.08 fold enrichment (6-mer frequency, TF over GST control) in the test with ELF5.

TAGCCG: in the test with CRX, the binding signal was 1.05 fold enrichment (6-mer frequency, TF over GST control).
